Assay results: PubChem BioAssay (Tox21)
Records with an inconclusive call do not appear. Active and inactive are the calls of the source. Unless noted, calls follow the shape of the dose curve; as a rule, active = well fitted curve in the direction sought with a large enough effect in the repeat runs; inconclusive = weak or mixed curves; inactive = no such curve, though single readings can be large; an effect the other way counts as inactive or inconclusive.

Columns and labels:
[1] = biological target: Thyrotropin receptor (Homo sapiens) (UniProt P16473); experiment: qHTS assay to identify small molecule agonists of the thyroid stimulating hormone receptor (TSHR) signaling pathway (AID 1224843; calls by dose curve; also: nearly all actives have a fitted effect of over 45% in size; also: potency is read from the fitted curve at half-maximal effect)
How it was run: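 Using 15 concentrations per compound in triplicate, cAMP production was monitored in TSHR-HEK293 cells after 30 min compound incubation at RT; HTRF reagents followed, with fluorescence intensity recorded after 1 h.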

[2] = qHTS assay to identify small molecule agonists of the hypoxia (HIF-1) signaling pathway - cell viability counter screen (AID 1224844; calls by dose curve; also: nearly all actives have a fitted effect of over 50% in size)
How it was run: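 Same wells as the HIF-1 reporter screen; ME-180 cells carrying HRE-bla, 17 hr treatment at 37C; CellTiter-Glo luminescence read after 30 min at room temperature.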

[3] = qHTS assay to identify small molecule agonists of H2AX (AID 1224845; active = well fitted activation curve with a large enough effect in the signal ratio in the repeat runs, not every such curve was filed as active; the % refers to the signal ratio)
How it was run: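 Wild-type CHO-K1 cells plated overnight, then exposed 3 hr at 37C to compounds at 15 concentrations (0.76% DMSO). Lysed, then HTRF anti-pH2AX(S139)-cryptate/anti-H2AX-d2 detection after 24 hr at room temperature; emissions 665 and 620 nm.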

[4] = qHTS assay to identify small molecule agonists of the hypoxia (HIF-1) signaling pathway (AID 1224846; active = well fitted activation curve with a large enough effect in the signal ratio in the repeat runs, not every such curve was filed as active; the % refers to the signal ratio)
How it was run: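 In ME-180 cells bearing an HRE-bla construct, 17 h treatment with DMSO-dissolved compounds at 37C was followed by CCF4-AM loading to quantify reporter induction.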

[5] = qHTS assay to identify small molecule agonists of H2AX - cell viability counter screen (AID 1224847; calls by dose curve; also: top concentration of the series differs between compounds; nearly all actives have a fitted effect of over 30% in size)
How it was run: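 Cells plated first: CHO-K1, 1000 per well in 10% FBS medium, incubated overnight at 37C. Then 15-point compound titration added (final DMSO 0.76%) for 3 hr. Finally CellTiter-Glo added and luminescence read.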

[6] = qHTS RealTime-Glo MT Cell Viability Assay in HepG2 cells - 24 hour (AID 1224867); also: nearly all actives have a fitted effect of over 50% in size
How it was run: (§1)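 HepG2 cells were seeded at 600 cells/well together with NanoLuc luciferase and a cell-permeant prosubstrate, preincubated 5 h at 37 C/5% CO2, then pin-dosed with compounds in DMSO. Nonlytic luminescence from viable cells was read at each time point.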

[7] = qHTS RealTime-Glo MT Cell Viability Assay in HEK293 cells - 32 hour (AID 1224868); also: nearly all actives have a fitted effect of over 50% in size; also: potency is read from the fitted curve at half-maximal effect
How it was run: (§2)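 HEK293 cells were seeded at 600 cells/well together with NanoLuc luciferase and cell-permeant prosubstrate, preincubated 5 h at 37 C/5% CO2, then given compound in DMSO by pintool. Luminescence from viable-cell prosubstrate reduction was read repeatedly over 40 h.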

[8] = A CellTox Green Cytotoxicity Assay to monitor cytotoxicity in HEK293 cells - 0 hour (AID 1224869); also: nearly all actives have a fitted effect of over 50% in size
How it was run: (§3)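 Homogeneous no-lysis format: HEK293 cell suspension mixed with CellTox Green reagent, seeded, incubated 5 h at 37 C/5% CO2, then dosed by pintool with compound in DMSO.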

[9] = qHTS RealTime-Glo MT Cell Viability Assay in HepG2 cells - 40 hour (AID 1224870); also: nearly all actives have a fitted effect of over 50% in size
How it was run: (§4)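 HepG2 cells mixed with RealTime-Glo MT reagents (NanoLuc plus cell-permeant prosubstrate) were seeded at 600 cells/well, incubated 5 h at 37 C/5% CO2, then pinned with compounds in DMSO; nonlytic luminescence tracked viability during 40 h treatment.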

[10] = A CellTox Green Cytotoxicity Assay to monitor cytotoxicity in HEK293 cells - 40 hour (AID 1224871); also: nearly all actives have a fitted effect of over 45% in size
How it was run: as §3

[11] = qHTS RealTime-Glo MT Cell Viability Assay in HEK293 cells - 16 hour (AID 1224872); also: nearly all actives have a fitted effect of over 50% in size; also: potency is read from the fitted curve at half-maximal effect
How it was run: as §2

[12] = qHTS RealTime-Glo MT Cell Viability Assay in HepG2 cells - 8 hour (AID 1224873); also: nearly all actives have a fitted effect of over 55% in size
How it was run: as §4

[13] = qHTS RealTime-Glo MT Cell Viability Assay in HEK293 cells - 40 hour (AID 1224874); settings: RealTime-Glo luminescence; max response: stronger effect = lower value; also: nearly all actives have a fitted effect of over 50% in size; also: potency is read from the fitted curve at half-maximal effect
How it was run: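 Measured as luminescence from the same continuously cultured HEK293 wells at successive time points (0, 8, 16, 24, 32, 40 h) after compound addition. Reagent present from seeding; dosing at 5 h; incubation 37 C.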

[14] = A CellTox Green Cytotoxicity Assay to monitor cytotoxicity in HEK293 cells - 24 hour (AID 1224875); also: nearly all actives have a fitted effect of over 45% in size
How it was run: as §3

[15] = A CellTox Green Cytotoxicity Assay to monitor cytotoxicity in HepG2 cells - 16 hour (AID 1224876); also: nearly all actives have a fitted effect of over 45% in size
How it was run: (§5)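 Fluorescent DNA-binding dye, 600 HepG2 cells/well, 5 h preincubation then compound in DMSO; same plates read at 0–40 h, 37 C.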

[16] = qHTS RealTime-Glo MT Cell Viability Assay in HepG2 cells - 32 hour (AID 1224877); also: nearly all actives have a fitted effect of over 55% in size
How it was run: as §1

[17] = A CellTox Green Cytotoxicity Assay to monitor cytotoxicity in HepG2 cells - 24 hour (AID 1224878); also: nearly all actives have a fitted effect of over 45% in size
How it was run: as §5

[18] = A CellTox Green Cytotoxicity Assay to monitor cytotoxicity in HepG2 cells - 40 hour (AID 1224879); also: nearly all actives have a fitted effect of over 40% in size
How it was run: as §5

[19] = qHTS assay to identify small molecule antagonists of the estrogen related receptor (ERR) signaling pathway from Tox21 library (AID 1224848); also: nearly all actives have a fitted effect of over 50% in size; also: potency is read from the fitted curve at half-maximal effect
How it was run: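 Tox21 10K compounds in DMSO tested for ERR pathway antagonism in NTP's ERR cell line; 18 h, 37 C exposure; ONE-Glo luminescence.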

[20] = qHTS assay to identify small molecule agonists of the estrogen related receptor (ERR) signaling pathway from Tox21 library (AID 1224849; calls by dose curve; also: nearly all actives have a fitted effect of over 15% in size); settings: ERR reporter cell line, ONE-Glo luciferase, 18 h; at 92.4 µM (top of the series) unless noted
How it was run: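 Reporter cells (ERR, NTP source) treated with Tox21 10K compounds 18 h, 37 C. Readout: ONE-Glo luminescence, 30 min RT.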
% is scaled to controls: 0 for no effect and ±100 for the full control effect.

Thyrotropin receptor (Homo sapiens), sequence (P16473 whole entry, looked up): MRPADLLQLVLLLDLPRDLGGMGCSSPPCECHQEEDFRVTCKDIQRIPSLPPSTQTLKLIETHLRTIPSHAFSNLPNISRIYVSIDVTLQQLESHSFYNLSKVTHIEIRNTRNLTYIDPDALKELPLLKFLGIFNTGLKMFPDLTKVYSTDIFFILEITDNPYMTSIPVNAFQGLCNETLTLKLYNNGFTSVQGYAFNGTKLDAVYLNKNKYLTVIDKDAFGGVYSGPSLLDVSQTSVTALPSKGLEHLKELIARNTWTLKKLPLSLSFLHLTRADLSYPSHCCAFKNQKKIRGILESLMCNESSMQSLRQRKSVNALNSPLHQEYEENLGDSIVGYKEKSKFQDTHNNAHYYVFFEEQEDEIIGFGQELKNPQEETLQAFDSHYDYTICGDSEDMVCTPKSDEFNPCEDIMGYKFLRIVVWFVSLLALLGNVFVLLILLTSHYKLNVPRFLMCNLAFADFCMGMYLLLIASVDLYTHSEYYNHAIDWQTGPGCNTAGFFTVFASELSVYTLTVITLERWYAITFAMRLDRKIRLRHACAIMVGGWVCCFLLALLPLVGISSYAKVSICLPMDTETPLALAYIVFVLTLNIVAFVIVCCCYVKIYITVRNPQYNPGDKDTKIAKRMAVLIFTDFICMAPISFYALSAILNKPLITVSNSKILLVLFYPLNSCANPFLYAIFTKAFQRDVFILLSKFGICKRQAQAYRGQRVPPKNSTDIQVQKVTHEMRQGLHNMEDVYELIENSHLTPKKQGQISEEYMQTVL

c1ccoc1
inactive: Potency [1] | Potency [2] | Potency [3] | outcome [4] | Potency [5] | Potency [6] | Potency [7] | Potency [8] | Potency [9] | Potency [10] | Potency [11] | Potency [12] | max response [13] -1.82% | Potency [14] | Potency [15] | Potency [16] | Potency [17]

Cc1cc(=O)[nH]o1
inactive: Potency [1] | Potency [2] | Potency [3] | outcome [4] | Potency [5] | Potency [6] | Potency [7] | Potency [8] | Potency [9] | Potency [10] | Potency [11] | Potency [12] | max response [13] 2.1% | Potency [14] | Potency [15] | Potency [16] | Potency [17] | Potency [18]

CC(Cl)Cl
inactive: Potency [1] | Potency [2] | Potency [3] | outcome [4] | Potency [5] | Potency [19] | activity change, positive = activation [20] -9.34% | Potency [6] | Potency [7] | Potency [8] | Potency [10] | Potency [11] | Potency [12] | max response [13] 3.34% | Potency [15] | Potency [16] | Potency [17]

Cc1ccc2ccccc2c1
inactive: Potency [1] | Potency [2] | Potency [3] | outcome [4] | Potency [5] | Potency [19] | activity change, positive = activation [20] -0.842% | Potency [6] | Potency [7] | Potency [8] | Potency [9] | Potency [10] | Potency [11] | Potency [12] | max response [13] 0.388% | Potency [14] | Potency [15] | Potency [16] | Potency [17] | Potency [18]

COC(=O)c1cncn1C(C)c1ccccc1 (stereo not given)
inactive: Potency [1] | Potency [2] | Potency [3] | outcome [4] | Potency [5] | Potency [6] | Potency [7] | Potency [8] | Potency [9] | Potency [10] | Potency [11] | Potency [12] | max response [13] 1.22% | Potency [14] | Potency [15] | Potency [17] | Potency [18]

COc1cc(CC(C)N)cc2c1OCO2 (stereo not given)
inactive: Potency [1] | Potency [2] | Potency [3] | outcome [4] | Potency [5] | Potency [19] | activity change, positive = activation [20] -3.18% | Potency [6] | Potency [7] | Potency [8] | Potency [10] | Potency [11] | Potency [12] | max response [13] -17.7% | Potency [15] | Potency [16] | Potency [17]

COP(=S)(OC)Oc1cc(Cl)c(I)cc1Cl
inactive: Potency [1] | Potency [2] | Potency [3] | outcome [4] | Potency [6] | Potency [7] | Potency [8] | Potency [9] | Potency [10] | Potency [11] | Potency [12] | max response [13] -19.9% | Potency [14] | Potency [15] | Potency [16] | Potency [17] | Potency [18]

O=[N+]([O-])c1ccccc1CCl
inactive: Potency [1] | Potency [2] | Potency [3] | outcome [4] | Potency [6] | Potency [7] | Potency [8] | Potency [9] | Potency [10] | Potency [11] | Potency [12] | max response [13] 8.2% | Potency [14] | Potency [15] | Potency [16] | Potency [17] | Potency [18]

CC(C)N(C(=O)COc1nnc(C(F)(F)F)s1)c1ccc(F)cc1
inactive: Potency [1] | Potency [2] | Potency [3] | outcome [4] | activity change, positive = activation [20] -34.1% | Potency [8] | Potency [10] | Potency [14] | Potency [15] | Potency [17] | Potency [18]
active: Potency [19] 54.5 µM | Potency [11] 34.7 µM

Clc1cccc(SC2CCNCC2)n1
inactive: Potency [1] | Potency [2] | Potency [3] | outcome [4] | Potency [19] | activity change, positive = activation [20] 0.887% [at 42.5 µM] | Potency [6] | Potency [7] | Potency [8] | Potency [9] | Potency [10] | Potency [11] | Potency [12] | max response [13] 1.39% | Potency [15] | Potency [17]

Sc1ccccc1Cl
inactive: Potency [1] | Potency [2] | Potency [3] | outcome [4] | Potency [19] | activity change, positive = activation [20] 1.99% [at 42.5 µM] | Potency [6] | Potency [7] | Potency [8] | Potency [9] | Potency [10] | Potency [11] | Potency [12] | max response [13] -1.55% | Potency [14] | Potency [16] | Potency [18]

CO/N=C(/C(=O)OC)c1ccccc1COc1ccccc1C
inactive: Potency [1] | Potency [2] | Potency [3] | outcome [4] | activity change, positive = activation [20] -47.7% | Potency [6] | Potency [7] | Potency [8] | Potency [9] | Potency [10] | Potency [11] | Potency [12] | Potency [15] | Potency [16] | Potency [17]
active: Potency [19] 1.54 µM

Clc1ccc(C2(Cn3cncn3)CC(Br)CO2)c(Cl)c1 (stereo not given)
active: Potency [19] 15.3 µM | Potency [7] 27.4 µM | Potency [11] 24.4 µM | Potency [13] 21.7 µM
inactive: Potency [1] | Potency [2] | Potency [3] | outcome [4] | activity change, positive = activation [20] -55.5% | Potency [6] | Potency [8] | Potency [10] | Potency [12] | Potency [15] | Potency [16]

COC(=O)C(C)N(C(=O)Cc1ccccc1)c1c(C)cccc1C (stereo not given)
inactive: Potency [2] | Potency [3] | outcome [4] | activity change, positive = activation [20] -38.3% | Potency [6] | Potency [8] | Potency [9] | Potency [10] | Potency [12] | Potency [14] | Potency [15] | Potency [16]
active: Potency [1] 27.3 µM | Potency [19] 30.6 µM

Nc1nc(N)nc(N)n1
inactive: Potency [1] | Potency [2] | Potency [3] | outcome [4] | Potency [5] | Potency [6] | Potency [7] | Potency [8] | Potency [10] | Potency [11] | Potency [12] | max response [13] 14.5% | Potency [14] | Potency [15] | Potency [16] | Potency [17] | Potency [18]

CCCN(CC1CC1)c1c([N+](=O)[O-])cc(C(F)(F)F)cc1[N+](=O)[O-]
inactive: Potency [2] | Potency [3] | outcome [4] | Potency [5] | Potency [6] | Potency [7] | Potency [8] | Potency [9] | Potency [10] | Potency [12] | max response [13] 9.65% | Potency [14] | Potency [15] | Potency [16] | Potency [17] | Potency [18]
active: Potency [1] 6.86 µM
